In all, about 220,000 compounds went through this assay and about 5,700 (2.6%) were called active. About 18% were inconclusive and are not listed. The entries come from a sample that favours actives as a whole. Values without a mark were called inactive. Calls come from the whole dose curve; as a rule, active = well fitted inhibition curve with a large enough effect; inconclusive = small, poorly fitted or top-dose-only effect; inactive = no such curve, though single readings can be large or run the other way.
Target: Lysine-specific demethylase 5B (Homo sapiens) (UniProt Q9UGL1)
Assay: Primary screen for KDM5B Histone Demethylases FDH-coupled qHTS; note: nearly all actives have a fitted effect of over 70% in size; for activity change, negative = inhibition: 0% is about no effect
Settings: FDH-coupled NADH fluorescence (FDH is formaldehyde dehydrogenase); series mostly up to 57.7 µM; activity change, negative = inhibition: at the top concentration
Summary of the method: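 qHTS format, multiple compound concentrations. Buffer 50 mM HEPES pH 7.5/0.01% Tween-20; 200 nM KDM5BΔAP final; 10 min compound preincubation; substrate-mix levels 12.5 µM peptide, 25 µM α-KG, 0.25 mM NAD⁺; 30 min RT; ΔRFU.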
Potency is the fitted concentration of half-maximal effect.

Sequence of Lysine-specific demethylase 5B (Homo sapiens) (Q9UGL1 whole entry, looked up): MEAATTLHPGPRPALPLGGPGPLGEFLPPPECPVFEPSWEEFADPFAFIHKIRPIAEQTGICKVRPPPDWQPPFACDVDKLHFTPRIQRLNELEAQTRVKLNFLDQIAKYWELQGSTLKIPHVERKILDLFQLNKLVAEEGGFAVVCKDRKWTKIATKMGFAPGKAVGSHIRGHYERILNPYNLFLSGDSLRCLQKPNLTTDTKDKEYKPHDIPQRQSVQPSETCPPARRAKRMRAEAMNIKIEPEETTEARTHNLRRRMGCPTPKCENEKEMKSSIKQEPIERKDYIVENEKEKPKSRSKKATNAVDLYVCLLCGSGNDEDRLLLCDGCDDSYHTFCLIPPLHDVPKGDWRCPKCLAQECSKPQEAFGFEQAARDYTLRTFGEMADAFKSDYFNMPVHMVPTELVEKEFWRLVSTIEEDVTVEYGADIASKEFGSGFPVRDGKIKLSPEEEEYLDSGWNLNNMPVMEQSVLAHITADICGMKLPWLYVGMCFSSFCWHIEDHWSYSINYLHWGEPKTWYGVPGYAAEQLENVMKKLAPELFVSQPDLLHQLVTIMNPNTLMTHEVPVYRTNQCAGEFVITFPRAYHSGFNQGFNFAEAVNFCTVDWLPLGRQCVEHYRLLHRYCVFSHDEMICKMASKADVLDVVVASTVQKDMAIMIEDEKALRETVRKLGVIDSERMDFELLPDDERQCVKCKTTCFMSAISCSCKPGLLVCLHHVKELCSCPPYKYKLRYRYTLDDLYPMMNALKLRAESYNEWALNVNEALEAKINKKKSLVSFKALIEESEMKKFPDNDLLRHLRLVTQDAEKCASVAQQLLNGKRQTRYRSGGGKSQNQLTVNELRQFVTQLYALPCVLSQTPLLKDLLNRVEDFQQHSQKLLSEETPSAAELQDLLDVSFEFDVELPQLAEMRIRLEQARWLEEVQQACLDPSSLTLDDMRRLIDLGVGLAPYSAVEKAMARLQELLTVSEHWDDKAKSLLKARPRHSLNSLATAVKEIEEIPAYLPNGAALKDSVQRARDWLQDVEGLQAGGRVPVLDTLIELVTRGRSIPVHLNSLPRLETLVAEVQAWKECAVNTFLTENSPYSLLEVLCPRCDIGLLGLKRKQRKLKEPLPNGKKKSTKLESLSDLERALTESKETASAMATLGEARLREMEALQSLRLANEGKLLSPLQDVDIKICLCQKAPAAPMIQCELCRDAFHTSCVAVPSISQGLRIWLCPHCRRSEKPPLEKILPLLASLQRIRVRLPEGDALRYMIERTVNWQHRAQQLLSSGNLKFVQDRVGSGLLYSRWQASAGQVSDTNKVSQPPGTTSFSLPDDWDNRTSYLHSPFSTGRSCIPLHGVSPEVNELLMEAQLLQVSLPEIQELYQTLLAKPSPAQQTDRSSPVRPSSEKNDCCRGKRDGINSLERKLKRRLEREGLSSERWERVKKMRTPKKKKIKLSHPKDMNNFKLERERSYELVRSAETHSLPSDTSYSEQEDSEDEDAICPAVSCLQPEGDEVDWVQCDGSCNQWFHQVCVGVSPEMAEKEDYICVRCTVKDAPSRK

Compared with `CSCCC(NC(=O)[C@@H](NC(=O)c1ccc(F)cc1)C(C)C)c1nnc2ccccn12` (some centres not stated), `O=C(Nc1ccc2oc(-c3cccc(Cl)c3)nc2c1)c1ccc(F)cc1` is higher in “activity change, negative = inhibition” value: 1.26% for the first, 12.7% for the second.

Going from `O=C(Nc1cccc(Cl)c1)N1CCN(c2cc(=O)n3nc(-c4ccco4)sc3n2)CC1` to `N#CCCN1CCN(C(=O)c2cn3ccnc(-c4ccccc4)c3n2)CC1`, the “activity change, negative = inhibition” value falls from 15.2% to -13.1%.

Compared with `CCc1ccc2oc(C(=O)Nc3ccccc3Cl)cc(=O)c2c1`, `CCS(=O)(=O)N1CC(=O)N(Cc2ccccc2Cl)C(C)(C(=O)NCc2ccccc2OC)C1` (configuration not stated) is higher in “activity change, negative = inhibition” value: -7.99% for the first, 19.1% for the second.

Going from `Fc1ccc(NC(=S)NCC(c2ccccc2)c2ccccc2)cc1` to `CN(c1ccccc1)S(=O)(=O)c1ccc(NC(=O)COc2ccccc2)cc1`, the “activity change, negative = inhibition” value rises from -19.1% to 18.6%.

First: CC(C)(C)C(=O)NCCCC(=O)NCc1cccnc1
Second: CCn1cc(-c2ccc(C)cc2)cc1C(=O)NCc1cccnc1
The “activity change, negative = inhibition” value of the first is lower: -10.7% for the first, 1.22% for the second.

Going from `O=C(NC(=S)NC1CCCCC1)c1ccc(Cl)cc1` to `COc1ccc(CNC(=O)C2CCCC2)cc1`, the “activity change, negative = inhibition” value rises from -10.9% to 7.63%.

Going from `N#CCCN1CCN(C(=O)c2cn3ccnc(-c4ccc(F)cc4)c3n2)CC1` to `Cn1cc(C(=O)N2CCN(C(=O)Cc3ccccc3)CC2)c2ccccc21`, the “activity change, negative = inhibition” value rises from -25.6% to 10.9%.

First: COc1ccc(-c2noc(-c3cccn3CC(=O)Nc3cc(Cl)ccc3OC)n2)cc1F
Second: COc1ccc(-c2noc([C@@H]3CCCN3C(=O)CCCc3ccccc3)n2)cc1OC
The “activity change, negative = inhibition” value of the first is higher: 27.2% for the first, -13.2% for the second.

Going from `CCCn1nc(C(=O)Nc2sc3c(c2C(N)=O)CCC3)c2ccccc2c1=O` to `CN(CC(=O)N1CCCC1)c1nc(-c2cccs2)nc2ccccc12`, the “activity change, negative = inhibition” value rises from -13.1% to 4.38%.

Compared with `CCc1noc(-c2cn(C3CCN(C(=O)c4ccc(Cl)cc4)C3)nn2)n1` (configuration not stated), `CCc1noc(-c2cn(C3CCN(C(=O)c4cccc(OC)c4)C3)nn2)n1` (configuration not stated) is lower in “activity change, negative = inhibition” value: 1.84% for the first, -12.9% for the second.

Compared with `O=C(c1cccnc1)N1CCC(Cc2nc(C3CCOCC3)no2)CC1`, `CC(C)CC(=O)N1CCC(c2noc(-c3cnccn3)n2)C1` (configuration not stated) is higher in “activity change, negative = inhibition” value: -22.2% for the first, -1.65% for the second.

Compared with `CCC(C(=O)Nc1cccc(-c2nc3cccnc3s2)c1C)c1ccccc1` (configuration not stated), `c1cncc(CNc2cc(-c3cnc4ccccc4n3)c3cc[nH]c3n2)c1` is lower in “activity change, negative = inhibition” value: -12.9% for the first, -21.9% for the second.

Compared with `CCc1noc(-c2cn(C3CCN(C(=O)C4(c5ccccc5)CC4)C3)nn2)n1` (configuration not stated), `CC1CCCN(CC(=O)Nc2cc(Cl)ccc2Oc2ccccc2)C1` (configuration not stated) is higher in “activity change, negative = inhibition” value: 15% for the first, 21.3% for the second.

Going from `CCNC(=O)c1noc(-c2ccc[nH]c2=O)n1` to `CC(C)c1nc(CNC(=O)c2ccc(N(C)C)nc2)no1`, the “activity change, negative = inhibition” value rises from -6640% to -12.7%.

First: c1ccc(-c2nc(CN3CCCC3c3cccs3)co2)cc1 (configuration not stated)
Second: Cc1ccc(NC(=O)CN(C)C(=O)c2nc(-c3ccccc3)oc2C)cc1
The “activity change, negative = inhibition” value of the first is lower: -18.7% for the first, 8.05% for the second.

Going from `O=C1Cc2cc(-c3csc(Nc4ccc(F)cc4)n3)ccc2N1` to `COc1ccc(CNc2nc3c(c(=O)[nH]c(=O)n3C)n2Cc2ccccc2)cc1`, the “activity change, negative = inhibition” value rises from -0.328% to 13.7%.

First: CC(=O)Nc1ccc(SC2CCCCCC2=O)cc1 (configuration not stated)
Second: N#Cc1nc(/C=C/c2ccc(F)cc2)oc1NC1CCCCC1
The “activity change, negative = inhibition” value of the first is higher: -10.9% for the first, -163% for the second.

Compared with `CCC1CCc2c(sc(NC(=O)C(CC)CC)c2C#N)C1` (configuration not stated), `COc1ccc2cc(C(=O)NCC3CCCO3)[nH]c2c1` (configuration not stated) is lower in “activity change, negative = inhibition” value: -14.6% for the first, -50.3% for the second.

Going from `Nc1nc2ccc([N+](=O)[O-])cc2[n+]([O-])n1` to `C/C(=C\c1ccc([N+](=O)[O-])cc1)C(=O)c1ccccc1`, the “activity change, negative = inhibition” value rises from -18% to 21.4%.

Compared with `COc1cccc(N(CC(=O)NC2CCCC2)C(=O)Cn2nnc(-c3ccc(C)o3)n2)c1`, `CCC(C)C(NC(=O)NCc1ccc(C)cc1)C(=O)O` (configuration not stated) is higher in “activity change, negative = inhibition” value: 8.14% for the first, 23.5% for the second.

With `N#Cc1ccc(CCC(=O)Nc2ccc3ccccc3n2)cc1` the “activity change, negative = inhibition” value was -9.01%.

First: Cc1ccc(S(=O)(=O)N(C)Cc2ccccc2C(F)(F)F)cc1
Second: COCCOc1ccc(-c2noc([C@@H]3CCCN3Cc3cccnc3)n2)cn1
The “activity change, negative = inhibition” value of the first is higher: 3.72% [at 86.2 µM] for the first, -24.5% [at 86.2 µM] for the second.

`Cn1ncc2c(C(=O)NCc3cccnc3)cc(C(C)(C)C)nc21` was tested, and the Potency was 100 µM (active).
With `COc1ccccc1OCCNC(=O)c1cn2ccnc(-c3ccc(C)cc3)c2n1` the Potency was 28.2 µM (active).
With `O=C(NCc1nnc2c(-c3nc(C4CC4)no3)cccn12)c1cccnc1` the Potency was 25.1 µM (active).
`CCc1noc(-c2cccn3c(CNC(=O)C(CC)c4ccccc4)nnc23)n1` (configuration not stated) was tested, and the Potency was 28.2 µM (active).
`CCc1noc(-c2cccn3c(CNC(=O)c4cccc(Cl)c4)nnc23)n1` was tested, and the Potency was 31.6 µM (active).
With `CCc1noc(-c2cccn3c(CNC(=O)c4ccncc4)nnc23)n1` the Potency was 28.2 µM (active).
With `Fc1ccc(-c2cc(NC3CCCC3)nc3[nH]ccc23)nc1` the Potency was 31.6 µM (active).
In the case of `COc1ccc2c(c1)OCC(C(=O)NCc1cc3cc(OC)ccc3[nH]1)C2` (configuration not stated), the Potency is reported as 25.1 µM (active).
With `CC(=O)N1CCN(c2cc(-c3noc([C@@H]4CCCN4Cc4ccccc4)n3)ccn2)CC1` the Potency was 35.5 µM (active).
